Shown are actives, neighbours in structure and some others; about 8% of the full set was active somewhere.
KB-V1 MDR tox: kills drug-selected multidrug resistant KB-V1 cells | KB-V1 MDR cells viability, CellTiter-Glo, 72 h | Potency, µM (highest dose often 46.1 µM), actives largely listed as cytotoxic | AID 1347076 | actives 3.4% (n = 400,000); further: on the % scale 0 is the no-effect control and ±100 the full control effect; nearly all actives have a fitted effect of over 60% in size
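KB-V1 cells (P-gp-expressing MDR subline of KB-3-1) in phenol-red-free DMEM with 10% FBS were exposed to library compounds over a concentration series for 72 h at 37 degrees C. Viability read by CellTiter-Glo luminescence; concentration-effect curves fitted after normalization.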
MCF10A rerep: inducers of DNA re-replication in MCF 10A breast cells; Potency, µM (highest dose often 46.1 µM), inactives show at the top dose activity, positive = re-replication, actives largely listed as activators; actives 2.9% (n = 350,000); MCF 10A DNA re-replication, Hoechst nuclear intensity, 48 h; AID 624296; further: % of control where 0% means no effect; nearly all actives have a fitted effect of over 50% in size
HT1080NT lethal: kills 2HG-producing HT-1080-NT fibrosarcoma cells; actives 1.6% (n = 360,000); Potency, µM (top dose mostly 46.1 µM), without a hit: at the top dose activity, negative = less viability, hits mostly cytotoxic; HT-1080-NT fibrosarcoma viability, CellTiter-Glo ATP luminescence, 48 h; AID 686970;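 further: NT is the 2HG producing partner of a matched IDH1 knockdown line; 0% = DMSO-treated cells and -100% = media-only wells without cells; nearly all actives have a fitted effect of over 55% in size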
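Viability of the 2HG-overproducing fibrosarcoma line after 48 hours of compound exposure at 37 degrees C was determined by luminescence with CellTiter-Glo, and concentration-effect curves were then fitted and categorized.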
KB-3-1 cytotox: KB-3-1 parental cell cytotoxicity; Potency, µM (doses to about 46.1 µM), actives largely listed as cytotoxic; actives 1.4% (n = 400,000); KB-3-1 viability, CellTiter-Glo ATP luminescence, 72 h; further: on the % scale 0 is the no-effect control and ±100 the full control effect; nearly all actives have a fitted effect of over 60% in size
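Screening of KB-3-1 cells (DMEM, 10% FBS, phenol-red free) ran from lowest to highest compound concentration; after 72 h at 37 °C viability was read luminescently and curves fitted.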
HT1080 IDH1KD tx: toxicity to HT-1080 IDH1 knockdown cells (counter line); HT-1080 IDH1 knockdown viability, ATP luminescence, 48 h; Potency, µM (highest dose often 46.1 µM), without a hit: at the top dose activity, negative = toxicity, hits mostly cytotoxic; actives 2% (n = 360,000);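 further: 0% = DMSO wells and -100% = cell-free medium wells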
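% activity derives from luminescence (CellTiter-Glo), normalised to DMSO and no-cell wells. HT-1080-IDH1KD cells, 750/well, had 48 h compound exposure at 37 °C.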
SW480 rerep: induces DNA re-replication in SW480 colon adenocarcinoma cells; SW480 DNA re-replication, Hoechst DNA content imaging, 48 h; Potency, µM (titrated, usually from 46.1 µM), inactives show top-dose re-replication activation, most hits filed as activators; actives 1.8% (n = 340,000); AID 624297; further: % of control where 0% means no effect; nearly all actives have a fitted effect of over 55% in size
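Image-based read-out: total Hoechst fluorescence of nuclei (405 nm excitation, 500-530 nm emission), with hits raising the fraction of high-intensity nuclei. SW480 colon cells incubated 48 hr with compounds at 37 C.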
* = called active by the depositor; i = inactive; ? = inconclusive; . = no result shown; [ ] = dose if it differs, or a comment. The call rests on the fitted dose curve; in most records, active means well fitted curve in the direction sought with a large enough effect; inconclusive means small, poorly fitted or top-dose-only effect, or another doubt; inactive means no such curve, though single readings can be large; an effect the other way counts as inactive or inconclusive. Potency means the concentration at half of the fitted maximal effect.

SMILES	KB-V1 MDR tox	MCF10A rerep	HT1080NT lethal	KB-3-1 cytotox	HT1080 IDH1KD tx	SW480 rerep
O=C(Cc1ccc2c(c1)OCCO2)N1CCN(S(=O)(=O)c2ccccc2C(F)(F)F)CC1	20.6µM*	16.4%	12.6%	i	3.8%	1.8%
COc1ccc(C(=O)C(C)Oc2cccc(NC(=O)c3cccc([N+](=O)[O-])c3)c2)cc1 (stereo not given)	2.31µM*	-40.5%	4.3%	i	8.3%	0.5%
CCn1c(COc2cccc(OC)c2)nnc1SCC(=O)Nc1cc(OC)ccc1OC	?	4.5%	2.6%	i	4.2%	-6.7%
Cc1ccc(CC(=O)NCc2ccc(F)cc2)cc1	?	?	9.2µM*	?	7.31µM*	18.4µM*
COc1cccc(-c2ncn(CCc3ccccc3OC)c2C(C)C)c1	11.6µM*	.	13µM*	?	14.6µM*	.
O=C(CSCc1nc2ccccc2[nH]1)Nc1ccc2ccccc2c1	i	13.7%	-1.5%	i	-29.4%	-3.2%
COC(=O)c1c(NC(=O)c2ccn(C)n2)sc2c1CCC2	i	-10.3%	8.3%	i	9.0%	-6.1%
COc1ccc(O)c(CN2CCN(CCCc3ccccc3)C(CCO)C2)c1 (stereo not given)	i	0.231µM*	-8.7%	i	-0.4%	-6.3%
CC(C)C[C@H](NC(=O)c1nc[nH]c1C(=O)NCCCCCNC(=O)OC(C)(C)C)C(=O)OCc1ccccc1	?	?	-9.9%	i	-0.6%	-0.5%
OCOCCCn1c(C2CCCN2c2nc(-c3ccc(F)cc3)cs2)nc2cc(Cl)c(N3CCCCC3)cc21 (stereo not given)	?	2.4%	-10.6%	?	?	-1.0%
CN1CCN(C(=O)CCCN2C(=O)/C(=C/c3cccc(Br)c3)SC2=S)CC1	?	23.1µM*	?	?	18.4µM*	?
Fc1ccc(CSc2ncnc3c2ncn3C2CCCCO2)cc1 (stereo not given)	20.6µM*	10.7%	19.9%	i	24.4%	-0.3%
CCN(CC(=O)NC(c1ccccc1)c1ccccc1)Cc1nc2ccccc2c(=O)[nH]1	i	?	-16.1%	i	-28.4%	-1.9%[9.22 µM]
CCOc1ccc(NC(=O)CCC(=O)c2ccc(OC)cc2)cc1	i	-2.7%	2.3%	i	-2.2%	-5.9%
O=C(Cc1ccc(-c2ccccc2)cc1)NCc1cccnc1	?	11.6µM*	?	14.6µM*	8.2µM*	23.1µM*
COc1ccccc1-c1nc(SCC(=O)NCc2ccccc2)c2c(=O)n(C)c(=O)n(C)c2n1	i	.	.	i	.	.
O=C(CC1(O)C(=O)N(C/C=C/c2ccccc2)c2ccccc21)c1ccccn1 (stereo not given)	?	?	?	?	10µM*	?
CCOC(=O)c1sc2ncn(CC(=O)N(CC)CC)c(=O)c2c1C	i	14.6µM*	-2.8%	i	6.4%[9.24 µM]	?
N#CC1(Nc2ccc([N+](=O)[O-])cc2)CCCC1	?	4.3%	0.0%	i	9.8%	8.2%
CCn1c(SCc2ccccc2F)nc(=O)c2c(C(=O)OC)cc(C3CC3)nc21	i	.	.	i	.	.
Cc1ccc(Cn2cc(CN3CC(N4CCN(Cc5ccccc5F)CC4)CS3(=O)=O)nn2)cc1 (stereo not given)	10.3µM*	.	-0.5%	?	-26.2%	.
COc1ccc(S(=O)(=O)Nc2c(O)ccc3ccccc23)cc1OC	i	16.4µM*	-17.9%	i	-18.1%	3.7%[9.22 µM]
Cc1cc(/C=C(\C#N)C(=O)Nc2ccccc2)c(C)n1-c1ccc2c(c1)OCO2	?	?	?	i	?	3.66µM*
CCc1ccc(OCC(=O)Nc2cc(-c3ccc(C)cc3)no2)cc1	i	.	.	i	.	.
CCOc1ccc(C2C(C(=O)OC)=C(C)NC3=C2C(=O)c2ccccc23)cc1OC (stereo not given)	i	.	.	i	.	.
